Wnt bcat act: Wnt/beta-catenin pathway activation | Wnt/beta-catenin reporter cell assay, activator, plate reader | activation, % at 9.35 µM | hit rate 1.2% among 300,000 | AID 743398; in the data active = activation above about 30%, passing the limit was not always enough;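 also: 0% = neutral control wells and 100% = positive control wells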
hgDAF-12 ag: agonists of H. glycines DAF-12 nuclear receptor | HEK293 GAL4-hgDAF12 UAS-luciferase reporter, agonist luminescence; normalized to butyrate control | activation, % at 6.8 µM | hit rate 1.8% among 370,000;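 active = activation above a cutoff set at the mean of all screened compounds plus 3 SD, cut at about 10% in these data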;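 also: 0% = DMSO wells and 100% = sodium butyrate wells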
hcDAF-12 act: activators of H. contortus DAF-12 nuclear receptor; HEK293 hcDAF-12 lit1-tk-luc reporter, luminescence; 0% DMSO, 100% Δ7-dafachronic acid; activation, % at 6.8 µM; hit rate 1.4% among 370,000; AID 652067;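 active = activation above the mean of all tested compounds plus 3 SD, cut at about 5.5% in these data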;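 also: 100% = response to 3 µM Δ7-dafachronic acid high control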
DAX1 StAR inh: inhibitors of DAX1 repression of SF-1 activated StAR promoter; hit rate 1.1% among 370,000; inhibition, % at 6.8 µM; HEK293T StAR-luciferase reporter, SF-1/DAX-1 repression relief;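 active = inhibition above the mean over all tested compounds plus 3 SD, cut at about 3.6% in these data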;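 also: 0% = DAX-1 cells with DMSO and 100% = cells lacking DAX-1 with DMSO; higher inhibition means more luminescence from relief of DAX-1 repression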
esBAF inh: blocks esBAF chromatin remodeling in mouse ES cells; Bmi1-luciferase knock-in reporter, 24 h; 100% = twice the neutral-well signal; reporter increase, % at 12.5 µM; hit rate 2% among 350,000; in the data active = activation above about 40%;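 also: 0% = median of the plate's neutral control wells and 100% = double that signal; a rise in the Bmi1 reporter signal indicates esBAF inhibition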
ssDAF12 agonist: S. stercoralis DAF-12 activation, primary screen; HEK293 ssDAF-12/GRIP1 lit1-tk-luc reporter, luminescence; % of 3 µM dafachronic acid response; activation, % at 6.8 µM; hit rate 1% among 370,000; AID 652126;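 active = activation above the mean over all tested compounds plus 3 SD, cut at about 0.9% in these data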;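 also: 0% = DMSO-only wells and 100% = 3 µM delta7-dafachronic acid wells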
* = called active by the depositor; ? = inconclusive; nt = no result given. Rows were chosen to be rich in hits. Some 4.2% of all compounds tested hit in one or more screens of this group.

SMILES | Wnt bcat act | hgDAF-12 ag | hcDAF-12 act | DAX1 StAR inh | esBAF inh | ssDAF12 agonist
CNC(=O)C[C@@H]1CC[C@H]2[C@@H](COc3ccc(NC(=O)c4cccc(F)c4)cc3C(=O)N2C)O1 | nt | nt | nt | nt | 2.8 | nt
CO[C@H](CN(C)S(=O)(=O)c1ccccc1)[C@@H](C)CN(C(=O)Nc1ccccc1F)[C@@H](C)CO | nt | nt | nt | nt | -2.5 | nt
Cc1ccc(Nc2nc(N)nc(CSCCO)n2)cc1 | 29.1 | 6.3 | 2.7 | 1.1 | ? | -0.5
C/C=C/c1cnc2c(c1)C(=O)N([C@@H](C)CO)C[C@H](C)[C@H](CN(C)C(=O)NC1CCCCC1)O2 | nt | nt | nt | nt | 2.7 | nt
OC(c1ccccc1)c1ncc(-c2ccc(Cl)cc2)[nH]1 (stereo not given) | -3.5 | 4.4 | 1.9 | 3.0 | 47.5* | -0.7
Cc1ccc2c(c1)Oc1ccc([N+](=O)[O-])cc1C(=O)N2 | -1.3 | 2.4 | 6.1* | -0.5 | nt | 0.1
c1ccc(COc2ccc(-c3csnn3)cc2)cc1 | nt | nt | nt | nt | 47.0* | nt
CCOc1ncccc1C(=O)OCC(=O)c1ccccc1Br | 0.1 | -1.3 | -1.6 | 0.1 | nt | 1.2*
CCCn1cnc2cc(NCc3ccccc3O)ccc21 | 8.2 | 0.3 | -0.4 | -0.1 | 57.0* | -0.7
c1ccc(-c2csc(N3CCCCCC3)n2)cc1 | nt | 2.0 | 0.3 | 1.2 | 42.8* | -0.4
O=C(O)[C@@H]1Cc2ccccc2N1 | 5.1 | -1.8 | 4.1 | -0.6 | 0.4 | 1.0*
COc1ccc(C(=O)Cn2nnc(-c3cccs3)n2)cc1 | 51.0* | 0.4 | 0.3 | -0.8 | 7.6 | -1.4
Cc1noc(C)c1S(=O)(=O)Nc1ccc2c(c1)CC(=O)N([C@@H](C)CO)C[C@H](C)[C@H](CN(C)C(=O)Nc1ccc(F)cc1)O2 | nt | nt | nt | nt | 6.3 | nt
Cc1ccc(S(=O)(=O)NC(C(=O)OCC(=O)NC2CCS(=O)(=O)C2)C(C)C)cc1 (stereo not given) | nt | -1.1 | -0.5 | 1.4 | 2.2 | -1.1
Cc1ccc2nc(SCC(=O)N3CCOCC3)[nH]c2c1 | nt | 8.2 | 2.4 | 2.7 | nt | 0.0
Cn1c(=O)c2cc(NC(=O)NCc3ccccc3)ccc2n1C/C=C/c1ccccc1 | -3.3 | 10.6* | 1.1 | 1.3 | 12.4 | -0.8
CC(=O)Nc1ccc(Oc2ccc(-c3noc(C)n3)cc2)cc1 | nt | -1.3 | -1.3 | -0.4 | 15.2 | -0.9
C#CCN(CC=C)C(=O)CCc1nnc(COc2ccccc2)o1 | -5.9 | 7.9 | 1.6 | 0.4 | 58.9* | -0.8
COc1ccccc1NC(=O)COc1ccccc1C(=O)c1cnn(-c2ccccc2)c1 | 49.9* | 12.8* | 1.8 | 0.7 | nt | 0.1
Cc1cc(C)cc(C(=O)NCCC(=O)N2CCC3(CC2)NCCc2[nH]cnc23)c1 | -0.3 | 0.2 | -0.1 | 3.9* | -0.6 | -1.6
N#Cc1ccc(S(=O)(=O)N2CCCc3nc(-c4ccc(Br)cc4)ccc32)cc1 | 4.0 | 1.4 | 1.1 | -0.8 | nt | 1.4*
COc1ccc(CCC(=O)Nc2nc3ccccc3[nH]2)cc1OC | nt | 1.7 | 1.4 | -0.7 | nt | -1.3
COc1cc(OC)cc(C(=O)Nc2sc3c(c2C(N)=O)CCC3)c1 | -3.3 | 6.8 | 0.9 | 0.4 | ? | 1.1*
COc1ccc(S(=O)(=O)N[C@H]2CC[C@@H](CC(=O)N3CCc4ccccc4C3)O[C@H]2CO)cc1 | nt | nt | nt | nt | 1.9 | nt
CCCOC(=O)c1ccc(NC(=O)c2cnccn2)cc1 | nt | 5.1 | 0.8 | -0.2 | 59.2* | -0.9
Nc1ccc(C#Cc2ccc3sc4ccccc4c(=O)c3c2)cc1 | 18.3 | 7.4 | 1.1 | -0.3 | 43.3* | -1.2
CC(C)NC(=O)NCC[C@H]1CC[C@@H](NS(=O)(=O)c2ccc(-c3ccccc3)cc2)[C@@H](CO)O1 | nt | nt | nt | nt | 0.2 | nt
C[C@H](CO)N1C[C@H](C)[C@@H](CN(C)S(=O)(=O)c2cccs2)Oc2c(NS(=O)(=O)c3cn(C)cn3)cccc2C1=O | 47.2* | 1.5 | -1.4 | -0.3 | 0.4 | -0.9
S=C(NCCc1ccccc1)NC1CCCCCC1 | nt | 10.9* | 2.8 | 2.7 | nt | -0.4
C[C@@H]1CN([C@H](C)CO)C(=O)c2cccc(NC(=O)CCCCCC(=O)Nc3ccccc3N)c2O[C@H]1CN(C)Cc1ccc(-c2ccccc2)cc1 | nt | nt | nt | nt | 7.1 | nt
